Source: PubChem BioAssay (National Center for Advancing Translational Sciences (NCATS))
ERK EGF inh: qHTS Assay for Inhibitors of the ERK Signaling Pathway using a Homogeneous Screening Assay; Stimulation with EGF; HEK293-V1b, EGF-stimulated phospho-ERK AlphaScreen; 0.41% of 130,000 active; Potency, µM (doses to about 11.5 µM), for the others: at the top dose activity change, negative = inhibition, usual class: inhibitors; AID 1454, 2008;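 note: plate controls were stimulated vehicle wells for no effect and unstimulated vehicle basal for full effect; nearly all actives have a fitted effect of over 55% in size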
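After overnight plating in 1% FBS, HEK293-V1b cells received test compound for half an hour, then a 5 min pulse of EGF (25 nM); ERK phosphorylation in lysates was read by bead-based AlphaScreen.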
HTT ATP protect: qHTS Multiplex Assay to Identify Dual Action Probes in a Cell Model of Huntington: Cytoprotection (ATP); Potency, µM (top dose mostly 56.4 µM), without a hit: cytoprotection (ATP increase), usual class: activators; 0.14% of 230,000 active; PC12 HTT-Q103 induced, cytoprotection, ATP luminescence, 40 h; note: % of control where 0% means no effect; nearly all actives have a fitted effect of over 45% in size
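PC12 cells with ecdysone-inducible HTT exon 1 Q103-GFP, induced with 100 nM tebufenozide and co-treated with library compounds in a dose series (1536-well, 1500 cells/well). Cytoprotection read as ATP content by ATPlite luminescence.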
HTT aggregate: qHTS Multiplex Assay to Identify Dual Action Probes in a Cell Model of Huntington: Aggregate Formation (GFP) | PC12 HttQ103-GFP aggregates, Acumen cytometry, 40 h | Potency, µM (doses to about 46.1 µM), for inactives: top-dose activity change, negative = inhibition, actives largely listed as inhibitors | 1.1% of 220,000 active | AID 1688, 2009; note: % is set by controls: 0 for no effect and ±100 for the full control effect; nearly all actives have a fitted effect of over 60% in size
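PC12 cells with ecdysone-inducible HTT exon1 Q103-GFP, induced by 100 nM tebufenozide, given compounds in a concentration series. GFP aggregates (1–25 um, 6 SD above background) counted in lysates by laser-scanning cytometry, 488 nm excitation.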
Active calls of the source: *; ? = inconclusive; . = no result shown; [ ] = remark or other dose. A selection: hits, their analogues and other compounds. The true share with any hit is near 1.4%. Calls come from the whole dose curve; as a rule, active = well fitted curve in the direction sought with a large enough effect; inconclusive = small, poorly fitted or top-dose-only effect, or another doubt; inactive = no such curve, though single readings can be large; an effect the other way counts as inactive or inconclusive. Potency is the fitted concentration of half-maximal effect.

SMILES	ERK EGF inh	HTT ATP protect	HTT aggregate
COc1ccc(C(=O)c2ccccc2)c2c(O)ccc(C(=O)c3ccccc3)c12	.	1.0%	3.55µM*
CCCCCCCC/C=C\CCCCCCCC(N)=O	0.7%	-41.9%	.
Cc1cc(CN2CCCCC2)c(O)c(CN2CCCCC2)c1	.	9.8%[10 µM]	.
NS(=O)(=O)c1ccc(CCNc2ncnc3sccc23)cc1	.	-2.3%	?
C/C(CC(=O)Nc1ccc(Cl)c(C(F)(F)F)c1)=N\NC(=O)c1ccccc1O	4.7%	-3.7%[10 µM]	15.8µM*
Cc1cccc(Cn2c(NCCO)nc3c2c(=O)n(C)c(=O)n3C)c1	.	-8.4%[10 µM]	?
CCN(CC)c1ccc(NC(=O)c2cccc(OC)c2)c(C)c1	.	-23.7%	?
O=S(=O)(c1cccs1)N1CCCc2cccc(O)c21	.	-15.2%	11.2µM*
Cn1c2c(c(=O)n(C)c1=O)C(CC(=O)Nc1ccccc1F)C(=O)N2 (configuration not stated)	5.2%[57.5 µM]	20.3%[10 µM]	-10.5%[9.22 µM]
COc1ccc(C2Oc3ccccc3C3=C2C(c2cccs2)n2ncnc2N3)cc1 (configuration not stated)	.	-48.9%	-24.9%
O=S(=O)(c1cccs1)N1CCN(S(=O)(=O)c2cccs2)CC1	-10.3%	-16.2%[10 µM]	-8.4%[9.22 µM]
N[C@@H](Cc1c[nH]c2ccccc12)C(=O)NCC(=O)O	.	-8.5%	.
COC(=O)c1sc(NC(=O)c2cc(-c3ccccc3)nc3ccccc23)c(C#N)c1C	.	-44.3%	2.24µM*
COc1cc2c(cc1OC)C(c1c[nH]c3ccccc13)NCC2 (configuration not stated)	-6.5%	?	.
CC(=O)NC(CCS(C)(=O)=O)C(=O)Nc1ccc2c(c1)OCCO2 (configuration not stated)	6.6%	-7.8%[10 µM]	21.4%
COc1cccc([C@@H]2Oc3ccc(OC)cc3C[C@H]2OC(=O)NCc2ccco2)c1	-8.4%	18.6%	.
O=C1NCC(c2ccccc2)C1C(=O)N/N=C/c1ccc(Cl)s1 (configuration not stated)	-5.7%	.	0.112µM*
CN(C)c1ncc2nc(-c3ccccc3)c(=O)n(Cc3ccc(F)cc3)c2n1	.	-60.1%	.
O=C(c1ccc(S(=O)(=O)N2CCOCC2)cc1)N1CCN(c2ccccn2)CC1	?	-22.3%	-5.7%
COc1ccc2ccccc2c1/C=N/NC(=O)c1cccc(Br)c1	9.6%	.	-26.3%
CCOCCO	.	7.5%	.
CCOC(=O)C1=C(CC)Nc2ccccc2N/C1=N\S(=O)(=O)c1cc(Br)ccc1Br	0.7%	-29.2%	17.8µM*
[O-][n+]1ccccc1SSc1cccc[n+]1[O-]	.	-98.4%	5.01µM*
Cc1ccc(C(=O)O/N=C/c2c(C(F)(F)F)nn(C)c2Sc2ccc(Cl)cc2)cc1	.	-3.1%	12.6µM*
CC(=O)N1/C(=C/c2ccc(N(C)C)cc2)C(=O)c2ccccc21	25.1µM*	-70.9%	?
SMILES	ERK EGF inh	HTT ATP protect	HTT aggregate
O=C(Nc1ccc2c(c1)CCC2)C1CCN(c2c3c(nc4ncnn24)CCC3)CC1	.	5.2%[10 µM]	11.2µM*
CN1C[C@H](C(=O)N[C@]2(C)O[C@@]3(O)[C@H]4CCCN4C(=O)[C@@H](Cc4ccccc4)N3C2=O)C[C@H]2c3cccc4[nH]cc(c34)C[C@@H]21	.	-4.3%	.
CCOC(=O)c1sc(NC(=O)c2cc(-c3ccc(C)cc3)nc3ccccc23)c(C#N)c1C	.	-70.4%	10µM*
COc1nc(Cl)cn(-c2ccc(C)cc2)c1=O	10.1%	.	-18.8%
CCCCNc1nc(C)nc2c1nc(-c1ccccc1)n2CCCN(CC)CC	0.2%	-42.0%	.
OC[C@@H]1O[C@@H](N2CCN([C@@H]3O[C@@H](CO)[C@@H](O)[C@H](O)[C@H]3O)CC2)[C@@H](O)[C@H](O)[C@H]1O	.	3.8%[10 µM]	.
O=S(=O)(c1ccccc1)N1CCC2(CCN(c3cccc(-c4ccccc4)c3)CC2)CC1	?	-8.4%	.
COc1ccc(CC(=O)Nc2cccc(-c3nnc(-c4ccc(C)cc4)o3)c2)cc1OC	?	5.7%[1.9 µM]	-16.9%
Cc1cc(-n2c(C)cc(C(=O)CSc3nnc4sc5ccccc5n34)c2C)no1	.	14.8%	9.7%
Cn1cc([N+](=O)[O-])c(C(=O)N(Cc2ccccc2)Cc2ccccc2)n1	-3.9%	2.51µM*	24.3%
O=c1[nH]c(Cl)nc2c1ncn2C1OC(CO)C(O)C1O (configuration not stated)	13.3%	.	.
Cn1ccnc1C[C@@](C)(O)c1ccccc1	.	1.8%[10 µM]	.
CN(C)c1ccc(/C=C2\C(=O)Nc3ccccc32)cc1	?	-143.0%	.
Cc1c2cnccc2c(C)c2c1c1ccccc1n2CCOC(=O)c1ccccc1	.	17.4%[10 µM]	.
COc1ccc(NC(=O)/C=C\c2ccc(Cl)cc2)cc1	.	-8.3%[1.9 µM]	.
O=C(O)CSc1n[nH]c(=O)[nH]c1=O	.	-10.5%[10 µM]	.
CC(=O)/C(=C/c1ccccc1)C(=O)Nc1ccccc1C	-6.0%	-29.4%	-16.2%
CN1CCN(CC(=O)Nc2cccc3ccccc23)CC1	.	-4.0%[10 µM]	.
COc1ccc(-n2c(C)cc(/C=C3/SC(=S)N(C)C3=O)c2C)cc1	-6.3%	0.4%[10 µM]	2.2%
CN(C)C(=O)c1ccc(-c2ccc3ncnc(NCc4ccccc4)c3c2)cc1	.	-72.3%	.
CCn1c(/C=C/Nc2ccccc2)[n+](CC)c2ccc(Cl)cc21	0.2%	.	13.3%
C=CC[C@@H]1C=C[C@@H](O/N=C\c2ccc(C(=O)N3[C@H](c4ccc(C)cc4)[C@@H](C)CC[C@H]3C(=O)OC)cc2)[C@@H](CO)O1	.	2.2%[10 µM]	.
O=C(c1ccco1)N1CCc2ccccc21	-12.4%	-21.6%	0.0%
Cc1ccccc1OCCCCn1cnc2ccccc21	.	-12.5%	7.08µM*
Cc1sccc1C1C(C#N)=C(N)SC(N)=C1C#N	.	5.0%[1.9 µM]	13.0%
SMILES	ERK EGF inh	HTT ATP protect	HTT aggregate
CCOC(=O)C1=C(CC)Nc2ccccc2N/C1=N\S(=O)(=O)c1ccc2ccccc2c1	6.4%	.	?
CCC(=O)c1ccc(OCC(O)Cn2c(C)nc3ccccc32)cc1 (configuration not stated)	.	-14.3%[10 µM]	11.2µM*
N=c1c2c(-c3ccccc3)c(-c3ccccc3)n(Cc3ccco3)c2ncn1Cc1ccco1	.	-153.7%	11.2µM*
O=C(Cc1c(Cl)cccc1Cl)NCCc1ccc(Cl)cc1	1.5%	8.0%[10 µM]	-6.2%
Fc1cccc(Nc2cc(-n3cccn3)ncn2)c1	-2.3%	9.7%[10 µM]	12.6µM*
Br/C(=N\Nc1nn[nH]n1)c1ccncc1	.	-0.3%[10 µM]	.
CCN(CC)CCOc1ccccc1C(=O)CCc1ccccc1	.	-11.2%	-11.5%
CCOc1ccc(-n2c(SCc3ccc([N+](=O)[O-])cc3)nnc2-c2ccccc2)cc1	2.8%	9.9%[10 µM]	20µM*
O=C(N/N=C/c1c(O)ccc2ccccc12)c1[nH]ncc1Br	-1.7%	-82.8%[10 µM]	1.12µM*
Cc1nc2sccn2c1-c1csc(NCc2ccccc2)n1	.	-79.4%	7.08µM*
